Test results reported in PubChem BioAssay (NCI).
This is part of a sample that, as a whole, favours compounds with a hit. Of some 79,000 tested, about 15% had one in any assay. Rule as the data show it: active = growth inhibition above about 70%; inactive = the rest.

Key:
[1] = NCI Yeast Anticancer Drug Screen. Data for the rad50 strain (AID 155);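 also: 0% = growth of vehicle-only cultures of the same strain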; details: S. cerevisiae rad50 strain growth inhibition; at 50.0 µM; hits give high values
Summary of the method: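 Inhibition values express reduced yeast growth in compound-treated cultures relative to vehicle-treated controls.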

[2] = NCI Yeast Anticancer Drug Screen. Data for the mec2-1 strain (AID 157); details: S. cerevisiae mec2-1 strain, at 50.0 µM, hits give high values
Summary of the method: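 Each compound was tested on mec2-1 yeast, a strain altered in DNA damage repair or cell cycle control. Growth inhibition is reported relative to vehicle.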

[3] = NCI Yeast Anticancer Drug Screen. Data for the sgs1 mgt1 strain (AID 161);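 also: 0% = growth of cultures given vehicle only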; details: S. cerevisiae sgs1 mgt1 strain, at 50.0 µM, hits give high values
Summary of the method: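 Genetically altered yeast, compound exposure, growth inhibition relative to vehicle.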

[4] = NCI Yeast Anticancer Drug Screen. Data for the cln2 rad14 strain (AID 165);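 also: 0% = growth equal to vehicle treated cultures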; details: S. cerevisiae cln2 rad14 strain, at 50.0 µM, hits give high values
Summary of the method: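 Test compounds were added to cln2 rad14 yeast cultures; inhibition of growth was then determined by comparison with vehicle treatment.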

[5] = NCI Yeast Anticancer Drug Screen. Data for the bub3 strain (AID 167); details: S. cerevisiae bub3 mutant strain, at 50.0 µM, hits give high values
Summary of the method: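 Steps: expose the mutant yeast strain to compound; grow alongside vehicle-treated cultures; measure growth; express inhibition against the vehicle cultures.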

[6] = NCI Yeast Anticancer Drug Screen. Data for the mlh1 rad18 strain (AID 175); details: S. cerevisiae mlh1 rad18 strain growth inhibition; at 50.0 µM; hits give high values
Summary of the method: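 Inhibition values reflect reduced growth of mutant yeast versus vehicle-treated controls following compound exposure; the mutations affect DNA damage repair.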

Measured: growth inhibition

O=NNc1ccc(SSc2ccc(NN=O)cc2)cc1
inactive: [1] 39.8% | [2] 9.5% | [3] 22.9% | [4] 44.9% | [5] 8.05% | [6] 31.1%

O=c1c2ccccc2nc(-c2ccccc2)n1/N=C/c1cccnc1
inactive: [1] 0.9% | [2] 49.5% | [3] 30.8% | [4] -10.8% | [5] 7.5% | [6] 41.2%

COC(=O)CCCc1ccc2c(c1)CC1(C2)Cc2cc3c(cc2C1)CCCC3
inactive: [1] -14.5% | [2] -20.4% | [3] -11.2% | [4] -15.5% | [5] -11.9% | [6] -3.85%

CC(C)=CCC1=C(O)[C@@](O)(CC=C(C)C)C(=O)C(C(=O)CC(C)C)=C1O
inactive: [1] 28.2% | [2] 7.95% | [3] 31.7% | [4] 26.4% | [5] 35.2% | [6] 29.6%

CCCCCCCCCCCCCCCCCCN(C)CC(COC)OP(=O)([O-])OCC[N+](C)(C)C (stereo not drawn)
inactive: [1] 22.6% | [2] 14.3% | [3] 15.1% | [4] -3.45% | [5] 0.25% | [6] 24.9%

O=c1c(-c2ccccc2)nc2ccccc2n1CC1CCCN2CCCC[C@H]12 (stereo partly drawn)
inactive: [1] 3.9% | [2] -10% | [3] 18.3% | [4] -38.9% | [5] 22.7% | [6] 19.4%

O=C1CC2(C(=O)N1CN1CCOCC1)c1ccccc1-c1ccccc12
inactive: [1] -7.55% | [2] -4.5% | [3] 15.6% | [4] 3.7% | [5] 4.05% | [6] -11.1%

O=c1c(SCc2ccc(Cl)cc2)c(SCc2ccc(Cl)cc2)cnn1-c1ccccc1
inactive: [1] -5.7% | [2] -17.2% | [3] 19.2% | [4] 6.65% | [5] -6.6% | [6] 13.1%

CC(=O)OCC1OC(n2cnc(Br)c2[N+](=O)[O-])C(OC(C)=O)C1OC(C)=O (stereo not drawn)
inactive: [1] 30.6% | [2] 3.4% | [3] 17% | [4] 14.5% | [5] 0.65% | [6] 2.75%

O=c1[nH]c2nc3ccccc3c(=O)n2/c1=C/c1ccco1
inactive: [1] 30.2% | [2] 16.8% | [3] 5.5% | [4] 20.2% | [5] 23.1% | [6] 3.95%

CC(=O)Nc1ccc(S(=O)(=O)NC(=O)NC(C)C)cc1
inactive: [1] -4.2% | [2] -26.4% | [3] -2.4% | [4] 20% | [5] 3% | [6] 14.3%

NC(=O)C12C3C4C1C1C2C3C41C(N)=O (stereo not drawn)
inactive: [1] 29.1% | [2] 12.4% | [3] -1.7% | [4] 16.5% | [5] -5.8% | [6] 20.6%

NC(=O)CSCC(=O)O
inactive: [1] -5.9% | [2] -6.2% | [3] 14.5% | [4] -0.15% | [5] -23.2% | [6] -14.1%

CC(O)COC1CCCCC1 (stereo not drawn)
inactive: [1] -2.75% | [2] -10.9% | [3] 3.85% | [4] -7.25% | [5] -3.95% | [6] -0.95%

O=C(O)C(Br)C(O)c1ccccc1 (stereo not drawn)
inactive: [1] -5.15% | [2] -2.85% | [3] 0.85% | [4] 2.15% | [5] 4.25% | [6] -8.2%

CCOP(=O)(OCC)C(C(=O)OC)C(=O)C(=O)Nc1cccc([N+](=O)[O-])c1 (stereo not drawn)
inactive: [1] 7.8% | [2] -5.85% | [3] 23.2% | [4] -58.6% | [5] 0.35% | [6] 1.45%

COc1cc(NN=C(C#N)C#N)c(OC)cc1Cl
inactive: [1] 37.6% | [2] 11.2% | [3] 48% | [4] 23.1% | [5] 40.7% | [6] 34.7%

Nc1nc(C=O)c(CCc2ccccc2)c(=O)[nH]1
inactive: [1] 6.8% | [2] 8.95% | [3] -7.8% | [4] -28.7% | [5] -11% | [6] -12.4%

O=C(O)c1cc(-c2ccccc2)ccc1O
inactive: [1] 27.8% | [2] -70.3% | [3] 12.6% | [4] 25.2% | [5] -2.6% | [6] 46.6%

O=[N+]([O-])c1ccsc1Cl
inactive: [1] -7.85% | [2] -3.6% | [3] -14.6% | [4] -40.2% | [5] -4.1% | [6] -5.05%

Cc1ccc(OC/C=C/c2ccc(C#N)cc2)cc1
inactive: [1] 2.55% | [2] 0.05% | [3] -4.15% | [4] -17.6% | [5] 1.8% | [6] -3%

COc1ccc(/C=C2\CCN=C2c2ccccc2)cc1OC
inactive: [1] -1.65% | [2] -1.85% | [3] 2.85% | [4] -23.3% | [5] 4.4% | [6] 2.65%

CN(C)c1ccccc1C1CCCCCC1O (stereo not drawn)
inactive: [1] 15.8% | [2] 6.1% | [3] 17.9% | [4] 20.1% | [5] -22.3% | [6] 8.95%

CN(C)CCNc1ccc(NCCN(C)C)c2c1C(=O)c1ncsc1C2=O
inactive: [1] -8.15% | [2] -0.8% | [3] 14.2% | [4] 8.35% | [5] 2.1% | [6] -16.8%

O=C(Cc1ccc([N+](=O)[O-])cc1)ON1C(=O)CCC1=O
inactive: [1] -11.8% | [2] 2.65% | [3] -4.65% | [4] -18.9% | [5] -20.1% | [6] 6%

Oc1ccc2ccccc2c1/C=N/N=C/c1c(O)ccc2ccccc12
inactive: [1] 31.4% | [2] -14.6% | [3] 53.8% | [4] 20.9% | [5] 6.4% | [6] 3.8%

O=C(c1ccccc1)C1C(/C=C/c2ccccc2)C(C(=O)c2ccccc2)C1/C=C/c1ccccc1 (stereo not drawn)
inactive: [1] 41.2% | [2] -7.1% | [3] 11.8% | [4] 0.4% | [5] -4.5% | [6] 3.25%

Cc1cccc(Cl)c1N=Nc1c(C)nc(N)nc1-c1ccccc1
inactive: [1] 7.1% | [2] 15.8% | [3] 5.8% | [4] -11.5% | [5] 1.1% | [6] 7.8%

O=C1c2ccccc2C(=O)c2c(Nc3ccc4c5c(cccc35)C(=O)c3ccccc3-4)cccc21
inactive: [1] 23.1% | [2] 6.25% | [3] -14.2% | [4] -31.7% | [5] -8.4% | [6] 13.2%

O=C(NCc1ccccc1)Nc1cccc2c(NC(=O)NCc3ccccc3)cccc12
inactive: [1] -32.3% | [2] -31.2% | [3] -26.9% | [4] -8.15% | [5] -27.5% | [6] -7.95%

O=C(Cc1n[nH]c(=S)nc1CC(=O)c1cccnc1)c1cccnc1
inactive: [1] 7.8% | [2] 12.2% | [3] 16.1% | [4] -1% | [5] 26.8% | [6] 2.7%

Nc1nc(Cl)cc(Oc2ccc(Cl)cc2)n1
inactive: [1] 9.65% | [2] -17.6% | [3] 22.6% | [4] 2.5% | [5] 17% | [6] -30.6%

CN(C)C(=O)CCCCC(=O)N(C)C
inactive: [1] 16.5% | [2] -5.2% | [3] 1.45% | [4] -14.7% | [5] 5.65% | [6] -22.2%

Cc1cccc(NC(=O)c2cccc([N+](=O)[O-])c2C(=O)O)c1C
inactive: [1] 4.8% | [2] 11.9% | [3] 3.75% | [4] -7.15% | [5] 25.6% | [6] 10.8%

Cc1nc(NCc2ccco2)nc(NCc2ccco2)c1[N+](=O)[O-]
inactive: [1] -14.7% | [2] -18.6% | [3] -5.85% | [4] -22.6% | [5] 27.7% | [6] -13.1%

CCOC(=O)CN=c1nc(SC)sc2c(C(=O)OCC)nc(Sc3ccccc3)n12
inactive: [1] 1.25% | [2] -7.25% | [3] 1.55% | [4] 13.6% | [5] -11.4% | [6] 8.65%

COc1ccc(-n2c(C)nc3c(cnn3CN3CCCCC3)c2=O)cc1
inactive: [1] 4% | [2] -0.95% | [3] -1.25% | [4] -4.05% | [5] 8.75% | [6] 13.5%

O=C(O)/C=C/C(=O)Nc1ccc(Cl)cc1C(=O)c1ccccc1
inactive: [1] 24.6% | [2] 9.1% | [3] 33% | [4] 0.4% | [5] 14.6% | [6] 20.8%
